# For some of these results: Measured potencies and affinities stand elsewhere.
# Key:
# Set-up in all cases: scale not given: direction of the effect not stated beside the values
# [1] = molecular target: Protein translocase subunit SecA (Escherichia coli (strain K12)) (UniProt P10408); assay: Assay to Identify E. coli SecA ATPase Inhibitors; assay type: functional; settings: 30 µM
# [2] = molecular target: T1, Ubiquitin-activating enzyme e1, putative (Leishmania donovani (strain BPK282A1)) (UniProt E9BSI1); assay: Leishmania donovani Ubiquitin Activating Enzyme (LdE1); assay type: functional; settings: 30 µM
# T1 sequence (whole entry): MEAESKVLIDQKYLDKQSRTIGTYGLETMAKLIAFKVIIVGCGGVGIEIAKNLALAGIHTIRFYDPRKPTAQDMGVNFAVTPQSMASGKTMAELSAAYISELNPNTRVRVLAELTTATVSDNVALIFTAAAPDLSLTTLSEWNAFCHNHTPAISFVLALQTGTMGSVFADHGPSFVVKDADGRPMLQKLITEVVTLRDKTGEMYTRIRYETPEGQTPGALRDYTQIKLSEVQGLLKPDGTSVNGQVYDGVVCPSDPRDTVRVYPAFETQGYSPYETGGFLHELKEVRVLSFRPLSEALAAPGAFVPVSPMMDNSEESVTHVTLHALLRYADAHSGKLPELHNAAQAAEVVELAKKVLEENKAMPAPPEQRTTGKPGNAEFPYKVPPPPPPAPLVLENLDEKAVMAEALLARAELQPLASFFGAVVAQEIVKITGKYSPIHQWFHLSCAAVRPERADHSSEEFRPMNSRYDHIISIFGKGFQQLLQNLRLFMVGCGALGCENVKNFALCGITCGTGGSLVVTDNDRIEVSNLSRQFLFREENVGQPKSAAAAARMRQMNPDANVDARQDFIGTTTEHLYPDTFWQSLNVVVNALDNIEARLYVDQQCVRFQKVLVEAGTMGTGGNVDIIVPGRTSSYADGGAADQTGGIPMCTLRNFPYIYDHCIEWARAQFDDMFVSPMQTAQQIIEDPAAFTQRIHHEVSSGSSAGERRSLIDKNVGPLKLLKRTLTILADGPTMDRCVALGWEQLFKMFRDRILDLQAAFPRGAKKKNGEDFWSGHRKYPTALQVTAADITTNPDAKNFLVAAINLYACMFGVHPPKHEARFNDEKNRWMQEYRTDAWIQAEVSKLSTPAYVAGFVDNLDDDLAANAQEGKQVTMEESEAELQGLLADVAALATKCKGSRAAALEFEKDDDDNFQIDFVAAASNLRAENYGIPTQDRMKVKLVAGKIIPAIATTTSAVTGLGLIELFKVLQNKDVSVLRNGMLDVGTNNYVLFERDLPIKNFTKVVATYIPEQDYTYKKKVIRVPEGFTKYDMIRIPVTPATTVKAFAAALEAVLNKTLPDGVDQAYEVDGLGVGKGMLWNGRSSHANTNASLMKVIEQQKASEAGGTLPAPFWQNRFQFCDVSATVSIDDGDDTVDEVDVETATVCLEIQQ
# [3] = molecular target: AMP-activated protein kinase, AMPK (Homo sapiens) (UniProt P54646+O43741+P54619+Q9UGJ0+Q9Y478+Q13131+Q9UGI9); assay: AMP-dependent Kinase enzyme assay. An in vitro enzyme assay that detects ADP turnover that is directly proportional to AMPK activity. This uses naive AMPK that is activated during the assay with MK-8722; assay type: functional; settings: 30 µM
# [4] = molecular target: Sialic acid-binding Ig-like lectin 9 (Homo sapiens) (UniProt Q9Y336); assay: Hs-Siglec9 ALPHAscreen SOP 20170721; settings: 10 µM
# Sialic acid-binding Ig-like lectin 9 (Homo sapiens), sequence (Q9Y336 whole entry): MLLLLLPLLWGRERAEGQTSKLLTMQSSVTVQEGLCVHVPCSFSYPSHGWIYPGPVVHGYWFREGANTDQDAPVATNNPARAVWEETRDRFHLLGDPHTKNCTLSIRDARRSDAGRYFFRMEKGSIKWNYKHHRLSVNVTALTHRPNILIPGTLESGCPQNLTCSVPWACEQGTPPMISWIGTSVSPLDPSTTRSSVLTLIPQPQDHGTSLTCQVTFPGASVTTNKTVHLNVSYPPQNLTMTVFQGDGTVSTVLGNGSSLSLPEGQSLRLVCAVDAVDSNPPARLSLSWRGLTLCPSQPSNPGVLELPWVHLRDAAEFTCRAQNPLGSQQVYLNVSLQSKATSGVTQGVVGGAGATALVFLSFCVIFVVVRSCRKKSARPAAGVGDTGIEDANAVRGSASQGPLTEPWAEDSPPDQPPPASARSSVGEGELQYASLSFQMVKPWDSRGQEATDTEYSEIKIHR
# Trypanosoma cruzi = assay: Trypanosoma cruzi phosphomannomutase and mannose-1-phosphate guanylyltransferase assay; assay type: functional; settings: 10 µM
# [5] = molecular target: T2, Arginase-2, mitochondrial (Homo sapiens) (UniProt P78540); assay: in vitro enzyme assay to detect the production of urea directly proportional to the activity of Arginase II; assay type: functional; settings: 33.3 µM; note: in the data most compounds retested in dose-response had high values
# T2 sequence (whole entry): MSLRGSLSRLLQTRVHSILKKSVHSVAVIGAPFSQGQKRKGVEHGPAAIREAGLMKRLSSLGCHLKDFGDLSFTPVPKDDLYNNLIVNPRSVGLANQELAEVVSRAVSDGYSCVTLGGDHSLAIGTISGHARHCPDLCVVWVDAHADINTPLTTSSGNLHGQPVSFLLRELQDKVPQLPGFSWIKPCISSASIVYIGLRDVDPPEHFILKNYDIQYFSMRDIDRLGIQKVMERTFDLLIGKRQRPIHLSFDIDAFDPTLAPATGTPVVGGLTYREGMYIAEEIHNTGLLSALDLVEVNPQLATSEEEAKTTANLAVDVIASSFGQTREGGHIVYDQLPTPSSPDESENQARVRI
# [6] = molecular target: T3, Proteasome subunit beta (Trypanosoma cruzi) (UniProt O96673); assay: Trypanosoma cruzi proteasome chymotrypsin-like activity (TcProtChymo) assay.; note: in the data most compounds retested in dose-response had high values; assay type: functional; settings: 9.37 µM
# T3 sequence (whole entry): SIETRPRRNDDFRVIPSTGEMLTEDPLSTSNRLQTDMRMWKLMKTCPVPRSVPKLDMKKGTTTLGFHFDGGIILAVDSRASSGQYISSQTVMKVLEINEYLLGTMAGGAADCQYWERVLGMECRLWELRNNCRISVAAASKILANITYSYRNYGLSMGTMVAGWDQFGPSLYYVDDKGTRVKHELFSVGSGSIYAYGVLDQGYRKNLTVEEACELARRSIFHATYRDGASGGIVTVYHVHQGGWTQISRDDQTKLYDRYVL
# Homo sapiens = species on record: Homo sapiens; assay: To identify inhibition of the IFN signalling (Jak-Stat) pathway via expression of an eGFP reporter gene under the control of an IFN-stimulated response element (ISRE) containing MxA promoter.; assay type: functional; settings: 30 µM
# [7] = molecular target: T4, Tyrosyl-tRNA synthetase, putative (Trypanosoma cruzi (strain CL Brener)) (UniProt Q4DSP6); assay: Trypanosoma cruzi tyrosyl tRNA synthetase (TcYRS) _High Tyrosine SOP; assay type: functional; settings: 30 µM; note: in the data most compounds retested in dose-response had high values
# T4 sequence (whole entry): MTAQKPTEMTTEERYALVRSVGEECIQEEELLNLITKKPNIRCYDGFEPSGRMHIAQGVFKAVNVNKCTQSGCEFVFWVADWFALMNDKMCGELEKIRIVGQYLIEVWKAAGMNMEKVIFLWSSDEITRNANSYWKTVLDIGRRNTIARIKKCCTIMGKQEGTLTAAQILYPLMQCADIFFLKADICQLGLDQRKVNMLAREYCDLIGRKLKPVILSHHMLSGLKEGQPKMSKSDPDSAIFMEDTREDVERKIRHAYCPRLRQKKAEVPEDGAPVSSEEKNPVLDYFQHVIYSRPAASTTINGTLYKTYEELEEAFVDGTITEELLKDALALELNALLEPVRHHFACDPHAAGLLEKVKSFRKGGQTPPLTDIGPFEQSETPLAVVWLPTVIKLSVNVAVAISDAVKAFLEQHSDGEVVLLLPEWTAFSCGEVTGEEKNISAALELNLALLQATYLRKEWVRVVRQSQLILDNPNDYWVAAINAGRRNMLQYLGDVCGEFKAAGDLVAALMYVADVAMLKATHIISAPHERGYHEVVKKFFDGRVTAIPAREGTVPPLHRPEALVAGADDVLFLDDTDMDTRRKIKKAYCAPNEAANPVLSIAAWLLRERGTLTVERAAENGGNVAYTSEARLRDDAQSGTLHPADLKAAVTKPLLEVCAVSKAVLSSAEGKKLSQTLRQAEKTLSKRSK
# [8] = molecular target: T4, Tyrosyl-tRNA synthetase, putative (Trypanosoma cruzi (strain CL Brener)); assay: Trypanosoma cruzi tyrosyl tRNA synthetase (TcYRS) SOP; assay type: functional; settings: 30 µM
# [9] = molecular target: Chromo domain-containing protein 1 (Saccharomyces cerevisiae (strain ATCC 204508 / S288c) (Baker's yeast)) (UniProt P32657); assay: ScCHD-1 Enzyme Inhibition Assay; assay type: functional; settings: 30 µM; note: in the data most compounds retested in dose-response had high values
# Chromo domain-containing protein 1 (Saccharomyces cerevisiae (strain ATCC 204508 / S288c) (Baker's yeast)), sequence (P32657 whole entry, the tested form may be a part): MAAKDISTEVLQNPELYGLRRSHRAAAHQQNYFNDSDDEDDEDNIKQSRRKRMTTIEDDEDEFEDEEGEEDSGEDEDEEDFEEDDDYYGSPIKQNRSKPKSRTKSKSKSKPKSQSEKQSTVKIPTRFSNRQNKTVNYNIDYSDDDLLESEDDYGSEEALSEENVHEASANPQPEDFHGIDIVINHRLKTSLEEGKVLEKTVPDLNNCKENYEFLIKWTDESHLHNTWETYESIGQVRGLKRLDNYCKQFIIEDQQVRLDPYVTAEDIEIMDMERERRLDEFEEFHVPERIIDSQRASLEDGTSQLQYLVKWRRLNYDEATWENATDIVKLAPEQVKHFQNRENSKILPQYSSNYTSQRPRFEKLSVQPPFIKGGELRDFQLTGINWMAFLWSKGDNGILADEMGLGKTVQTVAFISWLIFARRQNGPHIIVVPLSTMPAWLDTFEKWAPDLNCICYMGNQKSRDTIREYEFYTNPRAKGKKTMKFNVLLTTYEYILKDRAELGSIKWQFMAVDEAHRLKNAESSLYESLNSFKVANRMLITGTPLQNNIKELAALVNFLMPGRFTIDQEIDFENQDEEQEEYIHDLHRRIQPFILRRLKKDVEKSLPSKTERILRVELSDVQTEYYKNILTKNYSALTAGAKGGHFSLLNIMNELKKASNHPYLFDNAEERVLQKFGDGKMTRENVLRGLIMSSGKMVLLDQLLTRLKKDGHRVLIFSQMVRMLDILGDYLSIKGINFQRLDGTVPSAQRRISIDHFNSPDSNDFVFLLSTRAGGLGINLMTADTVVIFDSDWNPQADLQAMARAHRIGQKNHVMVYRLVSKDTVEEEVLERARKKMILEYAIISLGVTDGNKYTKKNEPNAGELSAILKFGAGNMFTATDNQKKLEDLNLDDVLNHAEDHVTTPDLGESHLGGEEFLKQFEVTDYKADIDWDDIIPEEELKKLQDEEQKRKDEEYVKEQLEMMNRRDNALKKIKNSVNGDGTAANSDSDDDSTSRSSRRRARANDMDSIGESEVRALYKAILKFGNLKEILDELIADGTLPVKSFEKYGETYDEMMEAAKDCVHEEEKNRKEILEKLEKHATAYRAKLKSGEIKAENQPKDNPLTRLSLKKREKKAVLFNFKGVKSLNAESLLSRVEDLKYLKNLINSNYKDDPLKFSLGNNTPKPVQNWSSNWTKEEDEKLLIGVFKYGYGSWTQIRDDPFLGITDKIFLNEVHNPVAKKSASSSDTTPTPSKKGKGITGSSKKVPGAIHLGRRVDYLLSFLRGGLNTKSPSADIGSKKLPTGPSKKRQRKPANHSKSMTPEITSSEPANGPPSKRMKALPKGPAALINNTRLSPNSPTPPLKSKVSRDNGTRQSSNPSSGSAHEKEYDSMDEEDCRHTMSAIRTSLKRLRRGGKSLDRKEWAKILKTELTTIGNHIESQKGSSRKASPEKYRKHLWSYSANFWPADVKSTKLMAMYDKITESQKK
# Protein translocase subunit SecA (Escherichia coli (strain K12)), sequence (P10408 whole entry): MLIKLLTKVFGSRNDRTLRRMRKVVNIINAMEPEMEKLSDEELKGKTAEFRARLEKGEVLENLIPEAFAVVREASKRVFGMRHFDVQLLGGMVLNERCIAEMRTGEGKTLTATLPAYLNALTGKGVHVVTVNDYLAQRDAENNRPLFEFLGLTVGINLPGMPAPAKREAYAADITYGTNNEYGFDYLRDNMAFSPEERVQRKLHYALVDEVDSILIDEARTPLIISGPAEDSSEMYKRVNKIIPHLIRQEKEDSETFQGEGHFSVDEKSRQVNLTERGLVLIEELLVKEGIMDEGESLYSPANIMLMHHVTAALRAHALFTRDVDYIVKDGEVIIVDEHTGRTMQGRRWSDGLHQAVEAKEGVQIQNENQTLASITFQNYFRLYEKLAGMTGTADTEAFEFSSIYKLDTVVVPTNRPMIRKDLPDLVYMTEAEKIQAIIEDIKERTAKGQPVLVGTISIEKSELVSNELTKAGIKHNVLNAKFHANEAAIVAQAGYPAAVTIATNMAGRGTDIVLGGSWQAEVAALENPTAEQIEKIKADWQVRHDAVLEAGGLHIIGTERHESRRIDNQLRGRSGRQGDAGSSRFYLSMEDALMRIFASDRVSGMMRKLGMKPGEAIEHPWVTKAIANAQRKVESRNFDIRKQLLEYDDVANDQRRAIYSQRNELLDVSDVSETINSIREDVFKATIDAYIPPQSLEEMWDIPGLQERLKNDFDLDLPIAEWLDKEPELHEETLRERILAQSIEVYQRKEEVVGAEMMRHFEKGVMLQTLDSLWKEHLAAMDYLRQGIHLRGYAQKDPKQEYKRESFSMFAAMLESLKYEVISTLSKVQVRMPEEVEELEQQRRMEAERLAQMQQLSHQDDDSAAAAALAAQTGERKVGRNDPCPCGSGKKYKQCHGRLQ
SMILES,Percent Effect [1],Percent Effect [2],Percent Effect [3],Percent Effect [4],Percent Effect (Trypanosoma cruzi),Percent Effect [5],Percent Effect [6],Percent Effect (Homo sapiens),Percent Effect [7],Percent Effect [8],Percent Effect [9]
CCCn1c(C)cc(C(=O)CN2C(=O)c3ccccc3CS2(=O)=O)c1C,2.47%,-18.9%,-2.92%,7.94%,0%,1.91%,14.7%,21.2%,-10.1%,0%,8.3%
CC(=O)Nc1nc(C(=O)Nc2ccc(F)cc2)cs1,-2.09%,15.6%,28%,-6.42%,-1.86%,-15.4%,16.7%,8.03%,7.62%,18.8%,3.31%
O=C1CO[C@@H]2CN(CC3CCOCC3)C[C@H]2N1CC1CC1,-3.37%,10.8%,5.33%,-0.714%,-5.18%,5.41%,20.1%,10.6%,5.41%,17.9%,3.58%
CN(Cc1ccsc1)C(=O)Nc1ccc(S(=O)(=O)N(C)C)cc1,-1.98%,17.7%,-2.37%,-9.54%,-1.79%,-0.38%,-0.0819%,-7.23%,6.4%,21.5%,-6.52%
c1cc(C2CCCN2Cc2nnnn2C2CC2)cs1 (stereo not given),-2.2%,4.17%,-9.7%,-8.8%,-4.18%,0%,21.2%,0.525%,6.32%,10.3%,2.21%
Cn1ccnc1CN1CCN(CCOc2ccccc2C#N)CC1,-0.0443%,21.1%,4.11%,-9.14%,-3.83%,5.4%,5.67%,18.9%,7.39%,13.6%,-1.99%
COc1ncccc1NC(=O)NCC1CCS(=O)(=O)C1 (stereo not given),-2.59%,20.8%,-3.16%,6.78%,-0.936%,-3.92%,4.22%,-12.2%,5.83%,12.2%,-8.21%
Cn1ccnc1CN1CCN(CC(O)c2cccc(F)c2)CC1 (stereo not given),-1.52%,18.2%,-1.07%,4.38%,-0.49%,-1.9%,15.4%,-1.78%,6.67%,18.8%,-11.3%
O=C(NCCCn1ccnc1)N1CCCC1c1ccncc1 (stereo not given),-1.66%,-2.67%,-1.97%,-2.62%,-5.36%,1.56%,-1.57%,-1.17%,-0.546%,1.24%,5.86%
COc1cccc(CNc2c(C)cnc3c2c(=O)n(C)c(=O)n3C)c1,-2.5%,16.4%,-3.93%,-14.8%,2.35%,0.909%,15.4%,21.6%,3.23%,20%,-6.85%
CC(NC(=O)CSCC#N)c1ccccc1 (stereo not given),-1.5%,28.9%,-6.37%,-7.6%,5.51%,0%,15%,5.31%,7.39%,23.5%,-11.2%
CCOC(=O)NC(CNC(=O)c1ccccn1)CC(C)C (stereo not given),-4.62%,5.41%,0.908%,-3.92%,-3.03%,2.23%,4.72%,-2.89%,2.15%,8.64%,-5.52%
CC(O)CN1CCC(CNCc2cccc(OC(C)C)c2)CC1 (stereo not given),-8.77%,8.11%,-23.9%,28.4%,8.21%,-9.22%,1.26%,9.15%,6.4%,23.5%,-14.8%
c1ccc(N2CCOC3(CCCN(c4nncs4)C3)C2)nc1 (stereo not given),-3.17%,7.79%,3.64%,2.14%,-1.28%,3.23%,14.4%,-6.63%,3.17%,8.97%,-7.1%
Cn1cc(C(=O)N2CC[C@@H]3[C@@H]2CCN3Cc2cccc(F)c2)cn1,-5%,8.11%,1.6%,-0.0749%,0.88%,4.14%,9.96%,-2.6%,0%,10.3%,1.12%
CS(=O)(=O)N1CCN(CC(O)COc2ccc(F)cc2)CC1 (stereo not given),-0.431%,10.4%,2.55%,-2.66%,-4.02%,0.632%,11.4%,26.8%,2.86%,21.2%,-16.1%
CN(C)C(=O)[C@@H]1C[C@@H]2CCN(Cc3nccs3)C[C@@H]2O1,-4.02%,2.7%,4.31%,-1.06%,-3.62%,-3.5%,21.8%,-10.8%,4.32%,7.69%,3.4%
Cn1cnc2c1C(COCc1ccccc1)N(Cc1ccncc1)CC2 (stereo not given),-1.94%,2.67%,-0.486%,11.9%,-1.16%,-25.6%,7.69%,-15.2%,3.12%,10%,-6.37%
CC(C)C(=O)N1CCN(Cc2cc(-c3ccncc3)nn2C)CC1,-5.03%,12.2%,-0.905%,1.54%,3.75%,-3.48%,8.89%,0.905%,-5.38%,11.7%,-13.7%
CC(C)CNC(=O)Nc1ccc(CN2CCOC2=O)cc1,-6.23%,-15.3%,-5.54%,6.22%,-2.23%,0.442%,12.8%,25.7%,-7.37%,-25.6%,-1.07%
